Sm TGR block – S. mansoni TGR enzyme inhibition; purified TGR, DTNB reduction, TNB absorbance 405 nm; Potency, µM (highest dose often 114 µM), for the others: top-dose activity change, negative = inhibition, actives largely listed as inhibitors; hit rate 3% among 360,000; AID 485364; note: % is set by controls: 0 for no effect and ±100 for the full control effect; nearly all actives have a fitted effect of over 60% in size
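TGR 20 nM + NADPH 100 uM (dispensed conc.), cpd preinc 15 min RT; start with NADPH (500 uM addition) then DTNB (15 mM addition). Kinetic TNB absorbance, 405 nm filter. Four-parameter Hill fit across titration.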
Pf growth 96h – P. falciparum growth inhibition at 96 hours | P. falciparum luciferase reporter growth, 96 h | Potency, µM (top dose mostly 28.7 µM), inactives show at the top dose activity change, negative = inhibition, most hits filed as inhibitors | hit rate 6.9% among 320,000; note: % is set by controls: 0 for no effect and ±100 for the full control effect
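Compounds incubated with erythrocytes infected by luciferase-expressing P. falciparum (2% hematocrit, 0.05% parasitemia final) for 96 hours, 37 C in 5% CO2. Growth inhibition scored as decreased luciferase luminescence.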
Pf growth 48h – inhibits P. falciparum growth in the first generation, 48 h. AID 504832. Potency, µM (highest dose often 28.7 µM), inactives show at the top dose activity change, negative = inhibition, usual class: inhibitors. hit rate 5.9% among 310,000. P. falciparum luciferase growth in erythrocytes, 48 h; note: % is set by controls: 0 for no effect and ±100 for the full control effect
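In quantitative HTS format, infected erythrocytes bearing luciferase-reporter parasites were treated for a single generation at 37 C. Luminescence after adding detection reagent served as the growth measure.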
AMA1-RON2 inh – inhibitors of Plasmodium falciparum AMA1-RON2 interaction; AlphaScreen AMA1-biotinylated RON2 peptide binding; Potency, µM (highest dose often 58.2 µM), for the others: top-dose activity change, negative = inhibition, usual class: inhibitors; hit rate 0.2% among 360,000;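 note: 0% = vehicle wells and -100% = peptide control; nearly all actives have a fitted effect of over 45% in size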
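AMA1 (3D7) with his tag at 25 nM final met compounds first, then biotinylated RON2 peptide at 25 nM; detection used donor plus acceptor beads, 10 µg/mL apiece, read by AlphaScreen after 30 min at room temperature.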
NS1 function inh – blocks influenza NS1 protein function; Potency, µM (series often up to 46.1 µM), inactives show top-dose activity, positive = more growth; hit rate 0.4% among 270,000; AID 2326; calls by dose curve; note: actives are rising curves; nearly all actives have a fitted effect of over 50% in size
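OD600 was taken as the measure of yeast growth restored by compound in an NS1-expressing S. cerevisiae strain. Cells had been washed out of glucose medium and diluted 1:100 into galactose -URA medium, pH 6.0.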
Numbers without * were called inactive; ? = inconclusive; nt = no result shown. This is a sample that favours compounds with a hit; in the whole collection about 11% have one here. Unless noted, calls come from the whole dose curve; as a rule, active = well fitted curve in the direction sought with a large enough effect; inconclusive = small, poorly fitted or top-dose-only effect, or another doubt; inactive = no such curve, though single readings can be large; an effect the other way counts as inactive or inconclusive. Potency is the fitted concentration of half-maximal effect.

SMILES | Sm TGR block | Pf growth 96h | Pf growth 48h | AMA1-RON2 inh | NS1 function inh
O=C(CSc1nc2ccccc2c(=O)[nH]1)NCc1ccc(Cl)cc1 | 8% | 11% | nt | -2% | 4%
O=C(Nc1cccc(Cl)c1)Nc1nnc(CC2=CCCCC2)s1 | -6% | ? | 15µM* | -22% | -2%
COc1ccccc1CSc1nc2c(c(=O)n(C)c(=O)n2C)n1C | -3% | -14% | 12% | -6% | -2%
COc1cc2c(cc1OC)C(C)N(C(=O)c1cccc([N+](=O)[O-])c1)CC2 (centres undefined) | 2% | 0.52µM* | -8% | -12% | nt
O=[N+]([O-])c1ccc2ncnc(Nc3ccc4c(c3)OCCO4)c2c1 | -1% | ? | 9.3µM* | -8% | nt
COc1ccc(OC)c(N(CC(=O)NCCSC2CCCCC2)S(=O)(=O)c2ccccc2)c1 | -1% | 0% | ? | 14% | 13%
Cc1c(C#N)c(NC(=O)c2cccc(Cl)c2)n(Cc2ccccc2)c1C | -11% | 13µM* | 12µM* | -3% | -5%
Cc1cc(C)cc(OCC(=O)Nc2nonc2NC(=O)COc2cc(C)cc(C)c2)c1 | -13% | -20% | ? | -43% | -1%
CO/N=C/C(c1ncc(C(F)(F)F)cc1Cl)S(=O)(=O)c1ccccc1 (centres undefined) | -45% | 9.3µM* | 10µM* | 7% | 1%
COc1ccc(/C=C2\COc3ccccc3C2=O)cc1OC | ? | -65% | 15% | ? | -38%
O=C(Nc1ccccc1-c1ccccc1)NC1CC2CCCC(C1)N2CCc1ccccc1 (centres undefined) | 0% | ? | 5.2µM* | -1% | -9%
S=C(NCc1ccccc1)Nc1nccs1 | 3.2µM* | 111% | ? | 55% | -40%
Cc1ccc(C)c(NC(=O)Cn2cc(S(=O)(=O)Cc3cccc(Cl)c3)c3ccccc32)c1 | 4% | nt | nt | nt | nt
Cc1cc(Cn2nnnc2-c2ccncc2)cc(C)c1O | 2.5µM* | ? | 9% | 4% | 3%
CC1Cc2ccccc2N1S(=O)(=O)c1cnc(Cl)c(Cl)c1 (centres undefined) | 0% | ? | ? | -6% | 5%
O=C(NCCc1ccccc1)C(=O)c1c(-c2ccccc2)[nH]c2ccccc12 | -14% | 5.2µM* | -29% | -14% | -6%
O=C(N/N=C/C=C\c1ccco1)c1cccs1 | 11µM* | 9% | -2% | 56% | nt
CO/N=C(\C(=O)N[C@@H]1C(=O)N2C(C(=O)O)=C(CSc3nc(=O)c(O)nn3C)CSC12)c1csc(N)n1 (some centres undefined) | nt | nt | nt | nt | -1%
CCOc1ccccc1NC(=S)NC(=O)C1CCCCC1 | 8.9µM* | ? | ? | 43% | 0%
COC(=O)c1ccc(-c2ccc(C(c3c(C)[nH][nH]c3=O)c3c(C)[nH][nH]c3=O)o2)cc1 | 8.9µM* | 97% | -24% | -7% | nt
C=C(C)CCOC(=O)C(CC(=O)O)NCc1ccco1 (centres undefined) | -34% | -10% | ? | 14% | 2%
N#Cc1cccc(C(c2nnnn2C2CCCC2)N2CCC(Cc3ccccc3)CC2)c1 (centres undefined) | -1% | -18% | 5.2µM* | -5% | 14%
COc1ccc(N2CCCC2)c(NC(=O)COc2ccccc2)c1 | -32% | 52% | -18% | -20% | -7%
O=C(CSCc1ccc(Cl)cc1)Nc1cc([N+](=O)[O-])ccc1O | nt | 26% | ? | 11% | -5%
O=C(c1ccc(Br)cc1)N(Cc1ccco1)C1CCS(=O)(=O)C1 (centres undefined) | 8% | ? | 14% | -1% | -17%
SMILES | Sm TGR block | Pf growth 96h | Pf growth 48h | AMA1-RON2 inh | NS1 function inh
Cc1cc(C)c(C)c(S(=O)(=O)N2CCC(C(=O)Nc3ccncc3)CC2)c1C | 4% | 13µM* | ? | 2% | -33%
CC(=O)Nc1ccc(N2C(=O)CC(Sc3nc(C)cc(C)n3)C2=O)cc1 (centres undefined) | 50µM* | 11% | nt | -4% | 4%
Cc1ccccc1C(=O)NNC(=O)CCCCC(=O)NNC(=O)c1ccccc1C | nt | nt | nt | 26% | nt
Cc1ccc(NC(=O)NCc2cccn2Cc2ccccc2)c(C)c1 | 40% | nt | nt | nt | nt
Cc1ccc(NC(=O)c2cc(-c3ccco3)nc3ccccc23)cc1S(=O)(=O)N1CCOCC1 | 45µM* | ? | -145% | -11% | nt
O=C1C(Cl)=C(NCCN2CCCCC2)C(=O)c2ccccc21 | 22µM* | ? | -27% | -20% | nt
COc1cccc(C2CC(c3ccccc3Cl)n3nc(N)nc3N2)c1 (centres undefined) | 0% | -16% | -9% | 0% | 13%
CCOc1ccc(C(C)NC(=O)Cc2ccccc2F)cc1OCC (centres undefined) | 0% | 1.3µM* | ? | 1% | nt
c1ccc(-c2ccc(OCCCNC3CCCC3)cc2)cc1 | nt | 3% | 13µM* | -5% | -7%
CCOc1cc(/C=C2/C(=O)NC(=O)N(c3ccc(CC)cc3)C2=O)ccc1OC(=O)c1cccs1 | 35µM* | 7% | 17% | -9% | ?
COc1ccc(-c2cc(C(F)(F)F)nc(SCC(=O)N3CCCCC3C)n2)cc1OC (centres undefined) | 4% | nt | nt | nt | nt
Cc1cccc2cc(CN(Cc3ccco3)C(=O)c3ccco3)c(=O)[nH]c12 | 5% | -29% | -28% | -5% | 15%
C=CCc1c(C)[nH]c2ccc(C)cc2c1=O | -23% | nt | 1.5µM* | 0% | -46%
CCCNC(=O)/C=C/c1ccc(C(C)C)cc1 | -2% | 13µM* | ? | -6% | -5%
COc1ccc(NS(=O)(=O)c2cccc(C(=O)N/N=C(\C)c3cccnc3)c2)cc1 | -3% | ? | 0% | 3% | nt
O=C(C[N+]1(CC#Cc2ccccc2)CCOCC1)c1ccc(Cl)cc1 | ? | 40% | ? | 4% | nt
CC(C)CNS(=O)(=O)c1ccc(CCC(=O)O)cc1 | -1% | 18% | 12% | -1% | 2%
CCN(/N=C/c1ccc(Cl)cc1)c1cc(=O)n(C)c(=O)[nH]1 | 2% | ? | 1% | 15% | 1%
Cc1ccc(C)c(-n2cc(CNCCc3cnccn3)c(-c3ccccc3)n2)c1 | 15% | ? | 7.4µM* | -3% | 0%
O=C(O)c1nn(-c2cccc(C(F)(F)F)c2)ccc1=O | 0% | 19% | nt | -4% | -1%
CC1(C(=O)Nc2ccc3c(c2)OCCO3)CC1(Cl)Cl (centres undefined) | 1% | ? | 31% | -5% | 6%
Cc1cc(NC(=O)COC(=O)C2COc3ccccc3O2)no1 (centres undefined) | 1% | 10µM* | 38% | -7% | -8%

Screening data as filed in PubChem.
